Assay outcomes: PubChem BioAssay, National Center for Advancing Translational Sciences (NCATS)
The full list was thinned out, with hits kept by preference.
TbPYK inhibitor = T. brucei pyruvate kinase inhibition | 0.12% of 410,000 active | TbPYK enzyme, Kinase-Glo Plus ATP luminescence, 45 min | Potency, µM (top dose mostly 76.8 µM), without a hit: at the top dose activity, negative = inhibition, usual class: inhibitors | AID 624173; also: potency is read from the fitted curve at half-maximal effect; % is scaled to controls: 0 for no effect and ±100 for the full control effect; nearly all actives have a fitted effect of over 50% in size
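Activity of T. brucei pyruvate kinase was followed by Kinase-Glo Plus luminescence after the enzyme reacted 45 min at room temperature with 130 uM ADP (final) and substrate. Test compounds were added before ADP at multiple concentrations.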
Shiga toxin inh = blocks Shiga toxin action in Vero cells. Vero cells, Shiga toxin protein synthesis inhibition reporter. inhibition, % at 38.7 µM. 9.2% of 290,000 active. AID 2315; in the data active = inhibition mostly above about 28%, no sharp cut-off; inactive = mostly below about 43%; also: 0% is about no effect
FBPA Giardia inh = Giardia lamblia aldolase inhibition; A8B2U2; purified Giardia FBPA; Potency, µM (doses to about 59.6 µM), for the others: top-dose activity, negative = inhibition, most hits filed as inhibitors; 0.71% of 290,000 active; AID 2451; also: potency is read from the fitted curve at half-maximal effect; % is scaled to controls: 0 for no effect and ±100 for the full control effect; nearly all actives have a fitted effect of over 55% in size
Target sequence (A8B2U2 whole entry, looked up): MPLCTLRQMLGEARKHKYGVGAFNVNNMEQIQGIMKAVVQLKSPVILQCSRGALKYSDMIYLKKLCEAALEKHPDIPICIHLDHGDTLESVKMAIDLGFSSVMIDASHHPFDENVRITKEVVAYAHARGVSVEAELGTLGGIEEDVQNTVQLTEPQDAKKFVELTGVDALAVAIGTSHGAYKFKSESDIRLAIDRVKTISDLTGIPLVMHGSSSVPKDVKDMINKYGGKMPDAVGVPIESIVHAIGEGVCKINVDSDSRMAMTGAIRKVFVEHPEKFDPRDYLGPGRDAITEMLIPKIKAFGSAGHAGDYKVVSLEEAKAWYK
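Giardia FBPA (40 nM reagent) was preincubated 10 min at RT with compound (up to 57.5 uM final), then substrate plus GAPDH/TPI/NAD/arsenate coupling system with diaphorase/resazurin was added; resorufin fluorescence (525/598 nm) was read after 20 min.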
Cycloheximide cs = affects cycloheximide protein synthesis inhibition readout, counter-screen. max response, %. 12% of 300,000 active. cell reporter, cycloheximide protein synthesis inhibition counterscreen; in the data active = max response mostly above about 13%, no sharp cut-off; inactive = mostly below about 14%; also: read at 38.3 µM for the half of the compounds with a filed dose; 0% is about no effect
LmPK inhibitor = inhibitors of Leishmania mexicana pyruvate kinase; Q27686; purified LmPK, Kinase-Glo ATP luminescence, 1 h; Potency, µM (top dose mostly 57.5 µM), inactives show at the highest dose activity change, negative = inhibition, hits mostly inhibitors; 0.37% of 290,000 active; AID 1721; also: potency is read from the fitted curve at half-maximal effect; % is scaled to controls: 0 for no effect and ±100 for the full control effect
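qHTS format; LmPK 0.1 nM; substrates PEP 0.5 mM and ADP 0.1 mM. One-hour room-temperature incubation, then coupled luciferase luminescence; 0.5 nM enzyme wells mark activation.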
RE007 growth inh = less growth of the S. pombe RE007 Vpr strain; AID 651644; Potency, µM (doses to about 92.2 µM), for inactives: at the top dose activity change, negative = less growth, usual class: inhibitors; 0.21% of 360,000 active; S. pombe RE007 Vpr strain, BacTiter-Glo ATP luminescence, 24 h; active = well fitted falling curve with a large enough effect; inconclusive = small, poorly fitted or top-dose-only effect; inactive = no such curve, though single readings can be large or run the other way; also: potency is read from the fitted curve at half-maximal effect; % is scaled to controls: 0 for no effect and ±100 for the full control effect; nearly all actives have a fitted effect of over 50% in size
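Fission yeast RE007 carrying one integrated HIV-1 vpr copy, seeded at OD 0.01 in PMG+AL medium with 23 nL pinned compound. Grown 24 h at 30 degrees; viability read by BacTiter-Glo luminescence after 5 min.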
The depositor's hits bear a star; ? = inconclusive; . = not tested or not shown; + = active, no number; [ ] = another dose, or the depositor's remark. Unless noted, calls follow the shape of the dose curve; as a rule, active = well fitted curve in the direction sought with a large enough effect; inconclusive = small, poorly fitted or top-dose-only effect, or another doubt; inactive = no such curve, though single readings can be large; an effect the other way counts as inactive or inconclusive.

SMILES | TbPYK inhibitor | Shiga toxin inh | FBPA Giardia inh | Cycloheximide cs | LmPK inhibitor | RE007 growth inh
O=C(Cc1cccs1)Nc1ccc(-c2nnc(-c3ccccc3)o2)cc1 | 4% | . | . | . | . | 4%
Cc1nn(-c2ccccc2)c(Cl)c1C(=O)NC1CCCCC1 | -8% | 8 | 1% | 15* | 3% | 2%
C=CCNC(=O)c1nc2ccccc2s1 | -1% | 118* | -7% | 51* | -1% | -11%
Cc1cccc(C)c1NC(=O)c1c(C)nn(-c2ccccc2)c1Cl | -5% | -5 | -4% | -1 | 2% | -15%
Cc1cc(S(=O)(=O)c2ccc(Cl)cc2)nc(S(=O)(=O)c2ccc(Cl)cc2)c1C#N | -22% | . | . | . | . | 20%
CCn1cc(C(=O)OCc2ccccc2)c(=O)c2ccc(C)nc21 | 7% | -2 | 3% | 1 | -8% | 13%
CCC1=[N+](CC(=O)c2ccc(C)cc2)CCn2c(C)ccc21 | -12% | 13 | 3% | 23* | -6% | 1%
CC1(C(=O)NS(=O)(=O)c2ccc(Br)cc2)CCN1C(=O)C1(c2ccccc2)CC1 (configuration not stated) | 3% | . | . | . | . | 10%[18.4 µM]
CCCC(=O)Nc1nc(-c2ccc(OC)cc2)cs1 | -1% | 138* | 0% | 40* | -2% | 1%
CCc1ccc(CNC(=O)Cc2ccc(NC(=O)C3=C(C)OCCS3)cc2)cc1 | -13% | 57* | -7% | 36* | -2% | 1%
CCCCN(C)Cc1c(C)[nH]c2ccc(C)cc2c1=O | . | -2 | 11% | -3 | 3% | -18%[3.69 µM]
O=C(Nc1ccccc1O)c1csc2c1CCCC2 | 1% | 98* | -13% | 35* | -3% | ?
Cc1ccc(NC(=O)CCc2c(C)nn(-c3ccc(N4CCCCC4)nn3)c2C)cc1F | 2% | 71* | . | 41* | 1% | -19%
COc1ccccc1C(=O)Nc1cccc(C(=O)c2ccccc2)c1 | -3% | 20 | 11% | 13* | 8% | 7%
Cc1ccc(CC2CC(=O)N(c3ncccn3)C2=O)cc1 (configuration not stated) | -2% | -5 | 4% | -3 | -1% | 1%
CN(C(=O)CCNC(=O)Cn1cnc2ccccc2c1=O)c1ccccc1F | -7% | 17 | . | 1 | -6% | 1%
O=C(Nc1ccc(Cl)cc1)N1N=CCC1c1ccccc1 (configuration not stated) | 8% | 23 | -9% | 20* | 2% | 3%
COC(=O)C(CC(=O)c1ccc(Cl)cc1)c1ccc(C(C)C)cc1 (configuration not stated) | -14% | 70* | 0% | 37* | 1% | 7%
N#Cc1ccc(COC(=O)c2cc(=O)c3ccccc3o2)cc1 | -5% | -5 | -1% | 2 | 4% | 0%
Nc1cc(N)nc(SCCOc2ccccc2)n1 | 2% | 55* | -1% | 36* | 1% | 1%
COc1ccc(-c2csc(Nc3ccc(C)cn3)n2)cc1OC | -8% | 75* | -6% | 34* | -2% | -3%
Cc1nc(-c2ccc(S(=O)(=O)Oc3ccc(Cl)cc3Cl)s2)cs1 | -3% | 3 | -2% | -2 | -5% | -4%
O=[N+]([O-])c1cccc(-c2ccc(C(=S)N3CCOCC3)o2)c1 | -1% | 72* | ? | 39* | 0% | -15%
Cc1ccc(CNC(=O)/C=C/c2cccs2)cc1 | 7% | 78* | 0% | 27* | -3% | ?
O=C(CSc1ccccn1)Nc1ccc(NC(=O)CSc2ccccn2)cc1 | -4% | -6 | 0% | 1 | -2% | ?
NC(=O)CSc1nnc(-c2ccc([N+](=O)[O-])cc2)o1 | 1% | 40 | -1% | 19* | -5% | -20%
CCC(=O)NC(=S)Nc1ccc(NC(=O)c2ccco2)cc1 | 3% | 59* | 4% | 29* | -1% | -9%
c1ccc2nc3ccccc3cc2c1 | . | 47* | 1% | 40* | . | .
